Screens from PubChem.
Hits are enriched below; roughly 3.5% of the tested compounds scored in any of these assays.
CHRM1 antagonist: antagonists of human M1 muscarinic receptor; CHO-K1 hM1, Fluo-8 calcium fluorescence, ACh EC80 antagonist; actives 1.3% (n = 360,000); P11229; inhibition, % at 3 µM;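 active = percent inhibition above its own plate's cutoff, namely the mean of that plate's compound wells plus 3 SD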;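 also: peak over basal fluorescence ratio during 140 s after agonist addition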
SKN-1 inh: inhibitors of C. elegans SKN-1. C. elegans VP596 Pgst-4::GFP/RFP ratio, acrylamide-induced, 24 h. inhibition, % at 21.8 µM. actives 0.49% (n = 360,000). AID 624304;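 active = interference check ratio from 0.5 to 1.5 plus GFP to RFP signal ratio inhibition reaching or exceeding a fixed threshold, cut at about 30% in these data, passing the limit was not always enough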
M1 PAM: potentiates human M1 receptor response to acetylcholine; P11229; actives 0.088% (n = 360,000); CHO-K1 hM1, Fluo-8 calcium fluorescence, ACh EC20; 0% = ACh EC20, 100% = maximal ACh; activation, % at 3 µM; in the data active = activation above about 19%, passing the limit was not always enough
ATG4B inh: ATG4B (human) cysteine protease inhibition | actives 0.51% (n = 340,000) | AID 504462 | ATG4B cleavage of LC3-PLA2, NBD-HPC fluorescence, 1 h | Q9Y4P1 | inhibition, % at 8.33 µM; in the data active = inhibition above about 40%
Target sequence (Q9Y4P1 whole entry, looked up): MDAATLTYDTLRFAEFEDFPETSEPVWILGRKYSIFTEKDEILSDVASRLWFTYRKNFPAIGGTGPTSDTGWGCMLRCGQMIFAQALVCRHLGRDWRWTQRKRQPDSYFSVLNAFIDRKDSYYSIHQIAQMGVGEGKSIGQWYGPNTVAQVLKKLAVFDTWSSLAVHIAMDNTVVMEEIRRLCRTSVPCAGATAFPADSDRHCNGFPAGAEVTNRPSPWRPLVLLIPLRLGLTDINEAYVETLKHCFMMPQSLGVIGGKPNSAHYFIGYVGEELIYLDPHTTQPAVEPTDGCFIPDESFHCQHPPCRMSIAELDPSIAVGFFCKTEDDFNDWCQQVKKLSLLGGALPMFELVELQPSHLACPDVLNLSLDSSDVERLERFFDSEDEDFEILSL
CHRM1 agonist: activates human CHRM1 receptor; activation, % at 3 µM; actives 0.33% (n = 360,000); AID 588814; CHO-K1 hM1, Fluo-8 calcium fluorescence, agonist mode; 0% DMSO, 100% acetylcholine EC100; P11229;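 active = activation above the run's mean compound activation plus 3 SD, cut at about 16% in these data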;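 also: peak over basal fluorescence ratio within a 140 s kinetic read after compound addition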
Myeloid diff 2: myeloid differentiation induction. ER-HoxA9 myeloid progenitors, lysozyme-GFP differentiation, flow cytometry. calls only at 10 µM. actives 1% (n = 360,000). AID 624256;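 active = normalized GFP-positive differentiation at or above the plate's own cutoff, the solvent-only control mean plus 3 SD; inconclusive = no clear call, values can overlap the other calls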;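 also: cells exposed to compound for four days before flow analysis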
Myeloid diff: compounds promoting myeloid differentiation; shares compounds with Myeloid diff 2; ER-HoxA9 myeloid progenitors, GFP/Mac1 double-positive flow; calls only; actives 2% (n = 2,300);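 active = share of green or green-and-red cells above 9 and 9% in run 1 or 4 and 3% in run 2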
GFP autofluor: compound fluorescence in myeloid differentiation counter-screen; ER-HoxA9 myeloid progenitors, no estrogen, GFP autofluorescence flow cytometry; vehicle wells 0%, positive control 100%; shares compounds with Myeloid diff 2; actives 7.4% (n = 2,300); fluorescence response, % (no concentration beside the values);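 active = over 5% cells positive for green fluorescent reporter, or over 2% positive for both it and APC stain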
Of the large screens only hits and unclear results are named; the others gave an inactive call (follow-up assays come after a bar, where shown).

CCN(CC(=O)Nc1c(F)cccc1F)C(=O)CC1CCCCC1	none | Myeloid diff inactive | GFP autofluor inactive
O=C1N[C@@H](Cc2ccccc2)COC(=O)[C@@H](Cc2ccc(F)cc2)CC/C=C/C[C@@H]1CC(=O)N(CCO)Cc1ccccc1	Myeloid diff 2 active | Myeloid diff inactive | GFP autofluor inactive
CCOC(=O)Nc1ccc2c(c1)N(C(=O)CCN1CCN(C)CC1)c1ccccc1S2	none
O=C(O)CC/C(=C\c1cc([N+](=O)[O-])ccc1Cl)c1nc2ccccc2s1	none
CCOc1cc(CN2CCC(N3CCC(C(=O)NC4CC4)CC3)CC2)ccc1O	none (no result: ATG4B inh)
O=C(NCc1ccccc1)C1=C[C@@H](c2csc3ccccc23)C[C@@H](OCc2ccc(CO)cc2)O1	Myeloid diff 2 active | Myeloid diff inactive | GFP autofluor inactive
O=C1C(O)=C(O)C(=O)c2ccccc21	none | Myeloid diff inactive | GFP autofluor inactive
N#Cc1ccc(-c2ccc(F)cc2)nc1SCC(=O)Nc1sc2c(c1C#N)CCC2	none | Myeloid diff inactive | GFP autofluor inactive
CCOCCCNC(=O)CCCn1nc(C)n2c(cc3sccc32)c1=O	none
Cc1ccc(C(=O)NC(=S)c2c(C)cc3ccccn23)cc1	Myeloid diff 2 active (no result: ATG4B inh) | Myeloid diff inactive | GFP autofluor 11.0
O=C(O)Cc1ccc(C(=O)c2ccccc2)s1	none
Nc1ccc2nn(-c3ccccc3)nc2c1	none | Myeloid diff inactive | GFP autofluor inactive
COc1ccc(C)cc1NC(=O)n1ncc2cc(Cl)ccc21	Myeloid diff 2 active | Myeloid diff active | GFP autofluor inactive
O=C(CCCN1C(=O)C(=Cc2ccc3c(c2)OCO3)SC1=S)Nc1ccc(C(=O)O)c(O)c1	none (no result: ATG4B inh) | Myeloid diff inactive | GFP autofluor inactive
O=C(CNC(=O)c1cccs1)N/N=C/c1ccccc1[N+](=O)[O-]	none
CN1CCN(S(=O)(=O)c2cccc(C(=O)Nc3ccccc3N3CCCCC3)c2)CC1	none | Myeloid diff inactive | GFP autofluor inactive
CC1=CC(C)(C)N(C(=O)CCl)c2cc(C)ccc21	none | Myeloid diff inactive | GFP autofluor inactive
CCCC(=O)N1CCC1(C)C(=O)Nc1scc(C)c1C#N (centres undefined)	none (no result: ATG4B inh)
COc1ccc2sc(N(CCCN(C)C)C(=O)c3nc4ccccc4s3)nc2c1	none
COc1cccc(NC(=O)CN(C)C(=O)c2cc(S(=O)(=O)NCc3ccccc3)ccc2C)c1	none
c1ccc(NC2=Nc3ccccc3CC2)cc1	Myeloid diff 2 active | Myeloid diff inactive | GFP autofluor inactive
CCc1noc(C)c1C(=O)N(CC)CC(=O)Nc1cc(Cl)ccc1C	none
Cc1ccccc1OCc1nnc(SCCN2CCCC2)n1-c1ccccc1	Myeloid diff 2 active | Myeloid diff inactive | GFP autofluor inactive
CC(=Nc1ccccc1C)C1=C(O)CSC1=O	Myeloid diff 2 active | Myeloid diff inactive | GFP autofluor inactive
COCCNC(=O)/C(C#N)=C1\N=C(N)c2ccccc21	none
O=C1C=C(O)CC2(CCCCC2)C1	Myeloid diff 2 active (no result: ATG4B inh) | Myeloid diff inactive | GFP autofluor inactive
Cc1ccc(C)n1NC(=O)c1cccs1	none | Myeloid diff inactive | GFP autofluor inactive
O=C1CC(C(=O)N2CCCc3ccccc32)CN1c1ccc(Cl)cc1 (centres undefined)	none | Myeloid diff inactive | GFP autofluor inactive
CN1CCN(c2ccc(-c3cc(NC=O)c4ncc(-c5ccc(F)cc5)n4c3)cc2)CC1	Myeloid diff 2 active (no result: ATG4B inh) | Myeloid diff inactive | GFP autofluor inactive
Cc1cc(C)nc(-n2ncc3c2CC(c2ccc(F)cc2)CC3=O)n1 (centres undefined)	none | Myeloid diff inactive | GFP autofluor inactive
CCOC(=O)c1c(NC(=O)c2nn(CC)cc2Br)c(C#N)cn1-c1ccccc1	Myeloid diff 2 active | Myeloid diff active | GFP autofluor inactive
COc1ccc2c(c1)NC(=O)CC(c1ccccc1)=N2	none | Myeloid diff inactive | GFP autofluor inactive
Cc1ccccc1S(=O)(=O)N(CC(O)CN1C(=O)NC(C)(C)C1=O)c1ccccc1 (centres undefined)	none
COC(=O)CNC(=O)COc1ccccc1	Myeloid diff 2 active | Myeloid diff inactive | GFP autofluor inactive
Fc1ccccc1Cc1noc(CN2CCCC(CN3CCOCC3)C2)n1 (centres undefined)	none
O=C(COC(=O)CNC(=O)c1ccccc1)NC1CCCC1	none
COc1ccc(N2CCN(c3ccc(N4C(=O)COCC4=O)cc3[N+](=O)[O-])CC2)cc1	none | Myeloid diff inactive | GFP autofluor inactive
Cc1ccc(NC2Sc3ccccc3NC2=O)cc1 (centres undefined)	none
CCC1c2ccc(C)n2CCN1C(=O)Nc1cc(Cl)ccc1OC (centres undefined)	none (no result: Myeloid diff 2) | Myeloid diff inactive | GFP autofluor inactive
COc1ccc(N2C(=O)c3ccccc3S2(=O)=O)cc1	none
Cc1ccc(CSCCNC(=O)c2ccccc2)cc1	none
CC(C)(C)c1cc(Cl)c(O)c(NC(=S)NC(=O)c2cccnc2)c1	Myeloid diff 2 active | Myeloid diff inactive | GFP autofluor inactive
CC1CCC(NC(=O)CC(C)(C)Cc2nc3ccccc3c(=O)[nH]2)CC1 (centres undefined)	none | Myeloid diff inactive | GFP autofluor inactive
CN=C1SC(CC(=O)Nc2cccc(C(F)(F)F)c2)C(=O)N1C (centres undefined)	none | Myeloid diff inactive | GFP autofluor inactive
Cc1cc(N2CCN(c3ccccn3)CC2)n2nc(C)nc2n1	none
Cc1ccc([C@H]2C[C@@H](O)[C@H](n3cc(COC(=O)c4ccccc4)nn3)CN2Cc2cccs2)cc1	none (no result: ATG4B inh) | Myeloid diff inactive | GFP autofluor inactive
Cc1cc(C(=O)CN2C(=O)C(=O)N(Cc3ccco3)C2=O)c(C)n1CCc1ccc(F)cc1	none | Myeloid diff inactive | GFP autofluor inactive
Cc1cc(N2CCCCC2)nc(N)n1	Myeloid diff 2 active | Myeloid diff inactive | GFP autofluor inactive
Cc1cccc(C(=O)N/N=C/c2ccc(OC3CSC3)cc2)c1	none | Myeloid diff inactive | GFP autofluor inactive
Cc1ccc(C)c(NC(=O)CN(C)C(=O)Cn2c(=O)oc3ccccc32)c1	none
